Reference: PubChem BioAssay AID1347165 (National Center for Advancing Translational Sciences (NCATS), 2019)
In all, about 220,000 compounds went through this assay and about 5,700 (2.6%) were called active. Not shown: some 18% with an inconclusive outcome. The sample as a whole holds a higher share of actives than the screen did. Unmarked numbers belong to inactive results. Calls follow the shape of the dose curve; as a rule, active = well fitted inhibition curve with a large enough effect; inconclusive = small, poorly fitted or top-dose-only effect; inactive = no such curve, though single readings can be large or run the other way.

Molecular target: Lysine-specific demethylase 5B (Homo sapiens) (UniProt Q9UGL1)
Assay: Primary screen for KDM5B Histone Demethylases FDH-coupled qHTS; also: nearly all actives have a fitted effect of over 70% in size; as to activity change, negative = inhibition: 0% is about no effect
Details: FDH-coupled NADH fluorescence (FDH is formaldehyde dehydrogenase); series mostly up to 57.7 µM; activity change, negative = inhibition: at the top concentration
In short: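 Measured: NADH fluorescence change, 30 min, RT. System: KDM5BΔAP 200 nM final, H3K4me3 peptide, α-KG, Fe(II), ascorbate, NAD⁺ plus FDH, pH 7.5 HEPES. Compounds: titrated, 10 min pre-incubation with enzyme.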
Potency is read from the fitted curve at half-maximal effect.

Lysine-specific demethylase 5B (Homo sapiens), sequence (Q9UGL1 whole entry, looked up): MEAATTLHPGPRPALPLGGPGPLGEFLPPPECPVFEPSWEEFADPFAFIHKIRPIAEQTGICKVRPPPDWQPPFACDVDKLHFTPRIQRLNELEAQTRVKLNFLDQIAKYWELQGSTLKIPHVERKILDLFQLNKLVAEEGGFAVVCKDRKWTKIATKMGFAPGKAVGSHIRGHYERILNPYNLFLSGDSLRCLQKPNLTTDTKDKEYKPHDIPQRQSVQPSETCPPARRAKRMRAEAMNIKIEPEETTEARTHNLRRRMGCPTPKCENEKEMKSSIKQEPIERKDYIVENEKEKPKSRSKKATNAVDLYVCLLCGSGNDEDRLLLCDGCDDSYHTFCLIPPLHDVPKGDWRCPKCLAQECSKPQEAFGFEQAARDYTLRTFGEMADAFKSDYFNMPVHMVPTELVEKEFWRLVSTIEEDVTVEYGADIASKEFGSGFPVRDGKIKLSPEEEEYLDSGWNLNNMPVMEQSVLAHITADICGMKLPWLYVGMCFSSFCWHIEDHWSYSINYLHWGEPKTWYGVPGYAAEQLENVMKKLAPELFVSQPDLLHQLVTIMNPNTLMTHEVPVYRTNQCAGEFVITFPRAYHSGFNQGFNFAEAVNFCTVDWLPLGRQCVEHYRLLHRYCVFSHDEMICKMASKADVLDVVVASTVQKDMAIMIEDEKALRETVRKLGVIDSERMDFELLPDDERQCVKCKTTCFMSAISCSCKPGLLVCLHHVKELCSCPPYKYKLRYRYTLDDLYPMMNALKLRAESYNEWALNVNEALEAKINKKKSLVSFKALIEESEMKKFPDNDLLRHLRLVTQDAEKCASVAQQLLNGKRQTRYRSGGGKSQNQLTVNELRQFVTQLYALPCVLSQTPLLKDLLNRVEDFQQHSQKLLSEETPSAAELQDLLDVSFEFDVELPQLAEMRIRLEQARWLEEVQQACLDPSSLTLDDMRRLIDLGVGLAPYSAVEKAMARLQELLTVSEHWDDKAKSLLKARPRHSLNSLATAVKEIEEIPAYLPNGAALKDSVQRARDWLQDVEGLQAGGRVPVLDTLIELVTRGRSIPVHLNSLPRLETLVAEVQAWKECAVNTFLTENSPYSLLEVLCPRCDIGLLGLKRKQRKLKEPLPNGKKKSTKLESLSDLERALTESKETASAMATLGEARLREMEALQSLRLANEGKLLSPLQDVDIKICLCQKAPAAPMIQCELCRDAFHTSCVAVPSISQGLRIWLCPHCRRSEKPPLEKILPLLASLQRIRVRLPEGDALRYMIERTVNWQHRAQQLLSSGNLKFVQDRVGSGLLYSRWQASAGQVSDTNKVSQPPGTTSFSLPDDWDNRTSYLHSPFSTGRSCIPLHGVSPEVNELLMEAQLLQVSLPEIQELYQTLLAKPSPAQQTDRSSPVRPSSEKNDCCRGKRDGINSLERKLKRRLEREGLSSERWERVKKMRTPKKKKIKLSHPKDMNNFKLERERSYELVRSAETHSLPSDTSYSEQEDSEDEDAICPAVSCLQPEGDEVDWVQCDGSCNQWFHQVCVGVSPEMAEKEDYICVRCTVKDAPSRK

| Compound | activity change, negative = inhibition | Potency |
| --- | --- | --- |
| Cc1noc(-c2cccn3c(CNC(=O)CCc4ccccc4)nnc23)n1 |  | 22.4 µM (active) |
| O=C(Nc1ccccc1)c1nc2c(o1)CCN(Cc1cccc(Cl)c1)CC2 |  | 28.2 µM (active) |
| COC[C@@H]1CN(c2ncccn2)C[C@H]1C(=O)Nc1ccncc1 |  | 20 µM (active) |
| CCC(C)c1ccc(NC(=S)N2CCCC2)cc1 (stereo unspecified) | -10.6% |  |
| CCOc1ccc(C(=O)Nc2ccc3oc(C)nc3c2)cc1OCC | -8.51% |  |
| COc1ccccc1CNC(=O)c1nn(C)c(=O)c2ccccc12 | 6.64% |  |
| O=C1NCCN(Cc2ccccc2)C1CC(=O)N1CCN(c2ccccc2)CC1 (stereo unspecified) |  | 20 µM (active) |
| Cc1cn2nc(C(=O)Nc3ccc(F)cc3F)cc2c(N(C)Cc2ccccc2)n1 | -3600% |  |
| CN(C(=O)CCc1c[nH]c2ccccc12)C1CCCC1 | 10.4% |  |
| COc1ccc(CNC(=O)c2cc3c(s2)CN(C2CC2)C3)cc1OC |  | 11.2 µM (active) |
| O=C(CN1CCN(c2ccccc2)CC1)Nc1ccc(F)cc1 | 9.95% |  |
| O=[N+]([O-])c1ccc(/C=N/OCc2cc(F)cc3cccnc23)cc1 | 16.7% |  |
| Cc1nn(-c2nc3c(c(=O)n(CCN4CCCCC4)c(=O)n3C)n2C)c(C)c1C | 15.4% |  |
| COC(=O)[C@@H](NC(=O)Nc1cc(-c2n[nH]c(=O)c3ccccc23)ccc1C)C(C)C | -3.59% |  |
| Cc1cc(C)c(-c2nc3ncccc3[nH]2)[nH]1 |  | 35.5 µM (active) |
| Cc1ccc(S(=O)(=O)N(C)Cc2ccccc2C(F)(F)F)cc1 | 3.72% [at 86.2 µM] |  |
| COc1ccc(NC(=O)Cc2c(C)c3ccc(OC)c(C)c3oc2=O)cc1OC | -16.7% |  |
| COc1ccc(NC(=O)c2cnc3ccccc3n2)c(OC)c1 | -11.9% |  |
| CCCCCCCCNS(=O)(=O)/C=C/c1cc(C)ccc1CNC(=O)OC(C)(C)C | -5.34% |  |
| O=C(CCc1ncc(-c2ccc(F)cc2F)o1)Nc1ccccc1 | 6.26% |  |
| CCOCC(=O)Nc1nn(-c2cccc(F)c2)c2cccc(N3CCOC3=O)c12 |  | 28.2 µM (active) |
| CCc1c(C(=O)Nc2ccc3nc(C)sc3c2)cnn1-c1ccc(OC)nn1 | -12.8% |  |
| O=C(NCc1ccc(CN2CCCCC2)cc1)c1cc2ccccc2oc1=O | 97.4% |  |
| COc1cc2c(C(=O)N(C)c3cc(Cl)ccc3OC)cn(C)c(=O)c2cc1OC | 35.9% |  |
| O=C(Cn1cnc2c(Cl)cc(Cl)cc2c1=O)N(C1CCCC1)C1CCS(=O)(=O)C1 (stereo unspecified) | 11.5% |  |
| Cc1ccc(C(=O)NCC(c2cccs2)N(C)C)cc1S(=O)(=O)N1CCOCC1 (stereo unspecified) | -3.06% |  |

| Compound | activity change, negative = inhibition | Potency |
| --- | --- | --- |
| Cc1cn2nc(C(=O)NC3CCCC3)cc2c(N2CCSCC2)n1 |  | 28.2 µM (active) |
| COCCc1noc(-c2ccc(NC(C)c3ncccc3C)nc2)n1 (stereo unspecified) |  | 28.2 µM (active) |
| Cc1cc(Nc2ccccc2)n2nc(Cc3ccc(Cl)cc3)nc2n1 | 19.8% |  |
| CCCNc1c(NC(=O)Nc2ccccc2)c(=O)oc2ccccc12 | 2.4% |  |
| O=C(N[C@@H]1CN(Cc2c(F)cccc2F)C[C@H]1CO)c1ccccc1 | -10.1% |  |
| Cc1cccnc1NC(=O)C1c2ccccc2C(=O)N(C2CCCC2)C12CCCC2 (stereo unspecified) |  | 15.8 µM (active) |
| O=C(CSc1ncnc2c1cnn2-c1ccccc1)NC(=O)NC1CCCC1 | 14.8% |  |
| COc1cccc(C(=O)Nc2ccc3c(c2)CN(Cc2ccc(OC)cc2OC)C(=O)CO3)c1 | 0.861% |  |
| O=C(Nc1cccnc1)c1ccc2c(c1)OCCN(Cc1ncccn1)C2 | 7.08% [at 86.2 µM] |  |
| Cn1cc(CC(=O)N2CCCc3ncc(C(=O)N4CCCC[C@@H]4c4ccccc4)cc32)c2ccccc21 | -17.3% |  |
| O=C(c1cc2cccnn2n1)N1CCOCC1 |  | 31.6 µM (active) |
| CCCN1C(=O)NC(CC(=O)N2CCC(O)(c3ccc(C)cn3)CC2)C1=O (stereo unspecified) | -7.99% |  |
| Fc1ccc(Cc2nc3nccc(-c4ccco4)n3n2)cc1 |  | 20 µM (active) |
| COc1ccccc1-c1noc(COC(=O)c2ccc3c(c2)NC(=O)CS3)n1 | -20.1% |  |
| CN1C[C@]2(C=C3CCCCC3n3c(=O)n(-c4ccccc4)c(=O)n32)N=C1NC(=O)c1ccccc1 (stereo partly specified) | 14% |  |
| CC1CCC(NC(=O)CCCc2ccccc2)CC1 (stereo unspecified) | -6.51% |  |
| Cc1ccnc(N2CCCC(C(=O)NC3CC3)C2)n1 (stereo unspecified) | -15% |  |
| CC1(C)CC(=O)C2=C(C1)Nc1nc(N)[nH]c(=O)c1C2c1ccc2c(c1)OCO2 (stereo unspecified) | 13.2% |  |
| CN(C)c1ccc(C(=O)N[C@H]2C[C@H]3C(=O)NC[C@@H](CCC(=O)N4CCCCC4)N3C2)cc1 | -22.1% |  |
| N#CC(C#N)=C(Nc1ccc(Oc2ccccc2)cc1)C(F)(F)C(F)(F)F | -11.9% |  |
| Cc1cc(C)c(OCC(=O)Nc2ccc(NC(=O)c3ccco3)cc2)c(Br)c1 | -5.67% |  |
| COc1ccc(C(=O)N[C@@H]2C[C@H](COc3cccc(C)n3)[C@@H](O)[C@H]2O)cc1 | -15.3% [at 86.2 µM] |  |
| O=C(COC(=O)c1cc2ccccc2[nH]1)NCc1ccc(F)cc1 | -15.2% |  |
| Cn1cc(-c2ccccc2)cc1C(=O)NCc1ccc(N2CCOCC2)cc1 | -31.6% |  |
| O=C(NCCN1CCCCC1)C(=O)Nc1cccc2[nH]ccc12 | -14.9% |  |
